Data taken from PubChem BioAssay AID2253 (Southern Research Specialized Biocontainment Screening …, 2010).
Out of some 2,200 compounds screened, about 1,300 (59%) were called active. No rule for the calls is given here. The set was probably picked from earlier hits. The list is a sample of the results. Entries with a potency or affinity are not part of this list.

test: THP-1 cell cytotoxicity, dose response, cytotoxicity control for Salmonella PhoP regulon inhibitors, S. typhimurium screen hits (AID 2253); conditions: THP-1 viability, CellTiter-Glo luminescence, 72 h; series mostly up to 50 µM; viability: at the top concentration

Q: For `Nc1nnc(-c2cccc(Cl)c2Cl)c(N)n1`, which “viability” value is on record?
A: 90.1% (inactive)

Q: With `CCn1cc(C(=O)O)c(=O)c2cc3c(cc21)OCO3` as the molecule, how does the “viability” value read?
A: 100% (inactive)

Q: Which “viability” value does the source give for `CCCn1c(N)c(C(=O)COC(=O)c2c(C)noc2C)c(=O)n(C)c1=O` here?
A: 81% (inactive)

Q: For `Cc1ccccc1-n1c(=O)c2ccccc2n2cnnc12`, which “viability” value is on record?
A: 98.5% (inactive)

Q: For `O=C(O)Cn1cc(C(=O)c2ccco2)c2ccccc21`, which “viability” value is on record?
A: 102% (inactive)

Q: Which “viability” value does the source give for `Cc1cc(C(=O)COC(=O)CNC(=O)c2ccco2)c(C)n1Cc1ccco1` here?
A: 90.9% (inactive)

Q: With `COc1ccc(N2CCN(C(=O)C3CCCO3)CC2)cc1` (configuration not stated) as the molecule, how does the “viability” value read?
A: 91.3% (inactive)

Q: Which “viability” value does the source give for `Cc1ccc(C)n1-c1cccc(N)c1` here?
A: 95.7% (inactive)

Q: Which “viability” value does the source give for `Cc1cc(C(=O)N/N=C/c2ccc[nH]2)no1` here?
A: 98.2% (inactive)

Q: For `CC(=O)N/N=C/c1ccc(OCCOc2ccc(Br)cc2)cc1`, which “viability” value is on record?
A: 103% (inactive)

Q: With `N/C(=N\OC(=O)c1ccc(F)cc1)c1nonc1N` as the molecule, how does the “viability” value read?
A: 82.5% (inactive)

Q: Which “viability” value does the source give for `CCOC(=O)C1=C(C)N(CCO)C(=O)NC1c1cccc(O)c1` (configuration not stated) here?
A: 93.5% (inactive)

Q: Which “viability” value does the source give for `Cc1cc(C)n(-c2ccc(C(=O)OCC(=O)Nc3ccc([N+](=O)[O-])cc3)cc2)n1` here?
A: 83.8% (inactive)

Q: With `COc1ccc(OC)c(C(C(=O)NCc2ccco2)N(C(=O)Cn2nnc3ccccc32)C(C)C)c1` (configuration not stated) as the molecule, how does the “viability” value read?
A: 86.7% (inactive)

Q: With `C=CCNC(=O)CC(=O)N/N=C/c1ccc(C(=O)OC)cc1` as the molecule, how does the “viability” value read?
A: 93.1% (inactive)

Q: For `Cc1ccc(/C=N/NC(=O)Cn2cnc3ccccc32)o1`, which “viability” value is on record?
A: 81.5% (inactive)

Q: For `O=C(C1CCN(C2CC(=O)N(Cc3ccccc3)C2=O)CC1)N1CCCCCC1` (configuration not stated), which “viability” value is on record?
A: 110% (inactive)

Q: Which “viability” value does the source give for `Cc1ccc(S(=O)(=O)N2C(=O)CCC2C(=O)N2CCN(C)CC2)cc1` (configuration not stated) here?
A: 80.2% [at 25 µM] (inactive)

Q: For `CCn1cc(C(=O)NCCCN(C)C)c(=O)c2cc(F)c(N3CCN(C)CC3)cc21`, which “viability” value is on record?
A: 90.6% (inactive)

Q: Which “viability” value does the source give for `Cc1cccc(-n2nc3c(c2NC(=O)c2ccco2)CSC3)c1C` here?
A: 92.4% (inactive)

Q: For `O=C(Nc1cccc(-c2cn3cccnc3n2)c1)c1ccco1`, which “viability” value is on record?
A: 82.7% (inactive)

Q: Which “viability” value does the source give for `CC(=O)Nc1ccc(-n2nnnc2SCC(=O)Nc2cccc(NC(=O)c3ccco3)c2)cc1` here?
A: 95% (inactive)

Q: With `O=C(NC1CCCCC1)n1c(=O)oc2ccc(Cl)cc21` as the molecule, how does the “viability” value read?
A: 83.7% (inactive)

Q: Which “viability” value does the source give for `Cc1ccc(C(=O)N2CC3(C(C)C)CN(C(=O)c4ccc(C)cc4)CC(C(C)C)(C2)C3=O)cc1` here?
A: 104% (inactive)

Q: For `Cc1ccc(C(=O)C(OC(=O)COc2ccccc2C)c2ccccc2)cc1` (configuration not stated), which “viability” value is on record?
A: 93% (inactive)

Q: Which “viability” value does the source give for `COC(=O)c1cc(C#N)c(Oc2ccc(F)cc2)nc1C` here?
A: 97.7% (inactive)

Q: For `Nc1nc(Nc2ccc(Cl)cc2)n[nH]1`, which “viability” value is on record?
A: 95.1% (inactive)

Q: For `COC(=O)CSc1nc(SCc2ccccc2Cl)nc2c1CCCC2`, which “viability” value is on record?
A: 107% (inactive)

Q: With `CCCCn1nnnc1NCc1cc(OC)c(OC)cc1OC` as the molecule, how does the “viability” value read?
A: 100% (inactive)

Q: Which “viability” value does the source give for `CCCCCNS(=O)(=O)c1cc(C)ccc1OC` here?
A: 83.1% (inactive)

Q: For `COc1ccc(C(C)C)cc1S(=O)(=O)Nc1ccc(Cl)cn1`, which “viability” value is on record?
A: 84.3% [at 25 µM] (inactive)

Q: For `C=CCNC(=O)C(=O)NN=C1CCN(C)CC1`, which “viability” value is on record?
A: 101% (inactive)

Q: For `COc1ccc(N2CCN(C(=O)Nc3ccc(S(=O)(=O)N(C)C)cc3)CC2)cc1`, which “viability” value is on record?
A: 107% (inactive)

Q: Which “viability” value does the source give for `CCOCCCNC(=S)Nc1cc(C)cc(C)c1` here?
A: 89% (inactive)

Q: For `COCCSc1ccccc1C(=O)NCC1CCCO1` (configuration not stated), which “viability” value is on record?
A: 95.3% (inactive)

Q: Which “viability” value does the source give for `COc1cccc(-c2nc(-c3ccc(Br)o3)no2)c1` here?
A: 89% (inactive)

Q: With `COCCNC(=S)N(Cc1cccnc1)Cc1ccc(OC)c(OC)c1` as the molecule, how does the “viability” value read?
A: 81% (inactive)

Q: For `CC1=C(C(=O)Nc2cccnc2)C(c2ccccn2)n2nnnc2N1` (configuration not stated), which “viability” value is on record?
A: 92% (inactive)

Q: Which “viability” value does the source give for `CCOC(=O)C1=C(C)NC(=O)NC1c1ccsc1` (configuration not stated) here?
A: 87.3% (inactive)

Q: For `CN1C(=O)CC(P(=O)(c2ccccc2)c2ccccc2)N(C)C1=O` (configuration not stated), which “viability” value is on record?
A: 92.1% (inactive)

Q: With `Cc1cn([C@H]2C[C@H](N=[N+]=[N-])[C@@H](CO)O2)c(=O)[nH]c1=O` as the molecule, how does the “viability” value read?
A: 89.7% (inactive)

Q: For `COc1nsnc1NS(=O)(=O)c1ccc(NC(=S)NC(=O)c2ccncc2)cc1`, which “viability” value is on record?
A: 100% (inactive)

Q: For `C#CC(C)(CC)NC(=O)c1cc(OC)c(OC)c(OC)c1` (configuration not stated), which “viability” value is on record?
A: 90.4% (inactive)

Q: Which “viability” value does the source give for `CCn1nnc(-c2ccccc2NS(=O)(=O)c2ccc(S(=O)(=O)N3CCCCCC3)cc2)n1` here?
A: 101% [at 12.5 µM] (inactive)

Q: Which “viability” value does the source give for `Cc1nc(CC(=O)c2ccc(O)cc2O)cs1` here?
A: 93.4% (inactive)

Q: Which “viability” value does the source give for `OCCNc1ccc(Cl)cc1` here?
A: 91.2% (inactive)

Q: With `CC(=O)Nc1nc(-c2ccc(Cl)cc2)nc(C)c1C(C)=O` as the molecule, how does the “viability” value read?
A: 93.3% (inactive)

Q: For `C#CCOc1c(Cl)cc(/C=N/O)cc1OC`, which “viability” value is on record?
A: 84.1% (inactive)

Q: With `CC(C(=O)NC1C=CS(=O)(=O)C1)N1C(=O)/C(=C/c2ccc(Cl)cc2)SC1=S` (configuration not stated) as the molecule, how does the “viability” value read?
A: 99% (inactive)

Q: Which “viability” value does the source give for `COc1cc(C)c(Cc2cnc(N)nc2N)cc1OC` here?
A: 84.8% (inactive)

Q: With `CCn1cc(C(=O)O)c(=O)c2cc(Br)ccc21` as the molecule, how does the “viability” value read?
A: 96% (inactive)

Q: Which “viability” value does the source give for `COc1ccc(NC(=O)CSc2nccn2-c2ccccc2)cc1` here?
A: 83.9% (inactive)

Q: For `Cc1ccc(OCc2nnc(SCC(=O)Nc3ccc4c(c3)OCO4)n2C)cc1`, which “viability” value is on record?
A: 103% (inactive)

Q: With `Cc1cc(C)c(C#N)c(SCC(O)CS(=O)(=O)Cc2ccccc2)n1` (configuration not stated) as the molecule, how does the “viability” value read?
A: 82.1% (inactive)

Q: For `CCn1c(Cc2c(C)[nH]c3ccccc23)n[nH]c1=S`, which “viability” value is on record?
A: 94.3% (inactive)

Q: For `O=C1CSc2ccccc2N1Cc1ccc(F)cc1`, which “viability” value is on record?
A: 91.5% (inactive)

Q: For `COc1cc(C2SCC(=O)N2c2nnc(C34CC5CC(CC(C5)C3)C4)s2)cc(OC)c1OC` (configuration not stated), which “viability” value is on record?
A: 100% (inactive)

Q: Which “viability” value does the source give for `C/C(=C\c1ccco1)C1Nc2cccc3cccc(c23)N1` here?
A: 116% (inactive)

Q: With `CN1CCN(C(c2cccc(C(F)(F)F)c2)c2nnnn2C(C)(C)C)CC1` (configuration not stated) as the molecule, how does the “viability” value read?
A: 90.2% (inactive)

Q: Which “viability” value does the source give for `O=C(O)c1cc(O)c2c(c1)[C@@H]([C@H]1c3cc(C(=O)O)cc(O)c3C(=O)c3c(O[C@@H]4O[C@H](CO)[C@@H](O)[C@H](O)[C@H]4O)cccc31)c1cccc(OC3O[C@H](CO)[C@@H](O)[C@H](O)[C@H]3O)c1C2=O` (some centres not stated) here?
A: 96.5% (inactive)

Q: Which “viability” value does the source give for `CN1CCN(c2c(F)cc3c(=O)c(C(=O)O)cn4c3c2OCN4C)CC1` here?
A: 99.9% (inactive)

Q: With `COc1ccc(-n2c(=O)c3ccccc3n(CC(=O)Nc3cc(C)on3)c2=O)cc1OC` as the molecule, how does the “viability” value read?
A: 103% (inactive)

Q: For `CCn1cc(C(=O)O)c(=O)c2cc(F)c(N3CCN(C(=S)NC(=O)c4ccc(F)c(F)c4)CC3)cc21`, which “viability” value is on record?
A: 91.9% (inactive)

Q: For `COc1ccccc1CC1(C)NC(=O)N(CC(=O)N2CC(C)OC(C)C2)C1=O` (configuration not stated), which “viability” value is on record?
A: 103% (inactive)

Q: With `CCn1nc(C(=O)O)c(=O)c2cc3c(cc21)OCO3` as the molecule, how does the “viability” value read?
A: 103% (inactive)

Q: For `Cc1snc(S(=O)(=O)/C(C#N)=N\Nc2ccccc2)c1C#N`, which “viability” value is on record?
A: 85.4% (inactive)

Q: For `COc1ccc(N2C(=O)[C@@H]3[C@H](C2=O)[C@H]2c4ccccc4C=CN2[C@@H]3C(=O)Nc2ccccc2)cc1`, which “viability” value is on record?
A: 91.8% (inactive)

Q: Which “viability” value does the source give for `CC(C)NC(=O)/C(=N\O)c1ccccc1` here?
A: 108% (inactive)

Q: With `Cc1cc(C(C)c2ccccc2)c(O)c(CN2CCOCC2)c1C` (configuration not stated) as the molecule, how does the “viability” value read?
A: 91.4% (inactive)

Q: With `O=C(c1ccccc1)N1CCSC1=S` as the molecule, how does the “viability” value read?
A: 91.7% (inactive)

Q: For `CCC(CC)C(=O)Nc1cccc(C(=O)N2CCCC2)c1`, which “viability” value is on record?
A: 90% (inactive)

Q: For `CC(CN1CCOCC1)C(=O)c1ccccc1` (configuration not stated), which “viability” value is on record?
A: 85% (inactive)
